Pf growth 96h: P. falciparum growth inhibition at 96 hours | 320,000 tested, 6.9% active | Potency, µM (series often up to 28.7 µM), for inactives: top-dose activity change, negative = inhibition, usual class: inhibitors | P. falciparum luciferase reporter growth, 96 h; also: potency is read from the fitted curve at half-maximal effect; % is scaled to controls: 0 for no effect and ±100 for the full control effect
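Two-generation exposure (96 h) targets delayed-death phenotype. Reporter parasites carrying integrated firefly luciferase, in red cells at 2% hematocrit and 0.05% parasitemia final, kept at 37 C, 5% CO2; luminescence loss indicates inhibition.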
Shiga inhibitor: blocks Shiga toxin action in Vero cells | AID 2315 | inhibition, % at 38.7 µM | 290,000 tested, 9.2% active | Vero cells, Shiga toxin protein synthesis inhibition reporter; in the data active = inhibition mostly above about 28%, no sharp cut-off; inactive = mostly below about 43%; also: 0% is about no effect
Giardia FBPA inh: blocks Giardia fructose-bisphosphate aldolase activity; A8B2U2; purified Giardia FBPA; Potency, µM (titrated, usually from 59.6 µM), for inactives: at the top dose activity, negative = inhibition, usual class: inhibitors; 290,000 tested, 0.71% active; also: potency is read from the fitted curve at half-maximal effect; % is scaled to controls: 0 for no effect and ±100 for the full control effect; nearly all actives have a fitted effect of over 55% in size
Target sequence (A8B2U2 whole entry, looked up): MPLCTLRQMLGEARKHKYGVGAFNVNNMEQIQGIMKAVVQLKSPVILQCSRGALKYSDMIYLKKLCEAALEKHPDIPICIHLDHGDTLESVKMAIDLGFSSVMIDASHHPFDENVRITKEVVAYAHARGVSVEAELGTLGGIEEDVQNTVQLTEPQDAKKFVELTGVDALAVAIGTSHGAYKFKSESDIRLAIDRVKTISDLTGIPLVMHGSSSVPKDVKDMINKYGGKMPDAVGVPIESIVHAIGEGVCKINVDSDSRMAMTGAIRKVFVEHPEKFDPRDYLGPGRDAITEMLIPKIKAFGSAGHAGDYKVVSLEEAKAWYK
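40 nM FBPA preincubated 10 min at RT with compound (up to 57.5 uM final), then substrate plus GAPDH/TPI/NAD/arsenate coupling and diaphorase/resazurin added. Fluorescence read after 20 min at RT, 525/598 nm.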
CHX counter: counter-screen for Shiga toxin inhibitors: cycloheximide protein synthesis inhibition; cell reporter, cycloheximide protein synthesis inhibition counterscreen; max response, %; 300,000 tested, 12% active; AID 2314; in the data active = max response mostly above about 13%, no sharp cut-off; inactive = mostly below about 14%; also: read at 38.3 µM for the half of the compounds with a filed dose; 0% is about no effect
NS1 function inh: blocks influenza NS1 protein function. Potency, µM (highest dose often 46.1 µM), for the others: at the highest dose activity, positive = more growth. 270,000 tested, 0.4% active; calls by dose curve; also: potency is read from the fitted curve at half-maximal effect; actives are rising curves; nearly all actives have a fitted effect of over 50% in size
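Recovery from NS1-induced slow growth read by OD600 in budding yeast switched to galactose assay medium (pH 6.0, -URA) at 1:100 dilution. Compound 23 nl per well; the matching strain lacking NS1 serves as control.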
Pf growth 48h: inhibits P. falciparum growth in the first generation, 48 h | AID 504832 | 310,000 tested, 5.9% active | P. falciparum luciferase growth in erythrocytes, 48 h | Potency, µM (top dose mostly 28.7 µM), inactives show top-dose activity change, negative = inhibition, hits mostly inhibitors; also: potency is read from the fitted curve at half-maximal effect; % is scaled to controls: 0 for no effect and ±100 for the full control effect
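Parasite viability was followed by luminescence of a genomically integrated firefly luciferase. Cultures held 0.1% parasitemia at 2% hematocrit (final), incubated under 5% CO2 at 37 C.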
Starred values were filed as active, the others as inactive; i = inactive; u = inconclusive; x = no result shown; [ ] = remark or other dose. An excerpt weighted towards active compounds, which were near 21% of everything screened. Unless noted, calls follow the shape of the dose curve; as a rule, active = well fitted curve in the direction sought with a large enough effect; inconclusive = small, poorly fitted or top-dose-only effect, or another doubt; inactive = no such curve, though single readings can be large; an effect the other way counts as inactive or inconclusive.

SMILES	Pf growth 96h	Shiga inhibitor	Giardia FBPA inh	CHX counter	NS1 function inh	Pf growth 48h
CCOC(=O)Cc1c(C)nc(N)[nH]c1=O	u	37	10%	5	5%	0%
COc1ccc(-n2ncc(N(C)n3cccc3)c(Cl)c2=O)cc1	i	87*	-1%	28*	-70%	306%
COc1ccccc1OCCCCN1CCN(C(c2ccccc2)c2ccccc2)CC1	12µM*	-11	4%	-3	-9%	u
Cc1ccc(-n2nnc(-c3nccn3C)n2)cc1	-13%	7	1%	11*	-4%	-14%
COc1cccc(OC)c1C1=Nn2c(nnc2-c2ccccc2O)SC1	x	-1	0%	3	x	x
C/C(=N\NC(=O)c1ccc2c(c1)OCO2)c1ccc2c(c1)OCO2	111%	62*	2%	35*	x	187%
CCCCc1nc2c(c3c1CC(C)OC3)CN(CCOc1ccccc1)CC2 (stereo not given)	x	x	-5%[12.9 µM]	x	x	x
Cc1c(C)c2c(c(C)c1OC(=O)CCC(=O)O)CC[C@@](C)(CCC[C@H](C)CCC[C@H](C)CCCC(C)C)O2	12µM*	x	x	x	x	u
CC(C)C(=O)Nc1cccc(NC(=S)NC(=O)c2ccc(Cl)cc2)c1	6%	67*	-23%	65*	16%	27%
CC(C)Sc1ccc(C(=O)Nc2ccc(F)cc2F)cn1	76%	50*	-2%	48*	-6%	42%
CC[n+]1ccc(C)c2cc(P(=O)(c3ccccc3)c3ccccc3)ccc21	u	-7	-28%	-2	2%	13µM*
COCCNC(=O)CCc1nnc2ccc(N3CCC(C)CC3)nn12	18%	-9	0%	-3	2%	5%
O=C(NC1CC2CCCC(C1)N2C(=S)Nc1ccccc1)C1CC1 (stereo not given)	10%	-16	-8%	-5	3%	21%
COc1ccc(CNC(C)C23CC4CC(CC(C4)C2)C3)c(OC)c1OC (stereo not given)	9.3µM*	-3	2%	-4	-5%	12µM*
CO[C@]1(C2=NCCN2)COc2ccccc2O1	x	x	-2%	x	x	x
O=C(CSc1nnc(-c2ccccc2Cl)o1)N1CCCCC1	1%	83*	3%	37*	-17%	20%
COc1ccc(-c2nc(-c3ccncc3)no2)c(OC)c1	3%	110*	10%	61*	22%	68%
CN(CC(=O)O)c1ccc(S(=O)(=O)N2CCOCC2)cc1[N+](=O)[O-]	95%	-11	1%	-2	5%	2.6µM*
Cc1ccc(/C=N/N2CCN(c3ccccn3)CC2)cc1	68%	64*	0%	47*	x	86%
COc1cc(NC(=O)Cn2nc(C(F)(F)F)c3c2CCCC3)cc(OC)c1OC	x	-22	3%	-3	-7%	10µM*
COc1ccc(NC(=O)c2ccc(=O)[nH]c2)cc1S(=O)(=O)N1CCOCC1	5%	x	x	x	x	9%
CCc1cc(=O)oc2c(C)c(OCC(=O)NC3CC(C)(C)NC(C)(C)C3)ccc12	10µM*	-8	x	1	1%	u
CCN(CC)c1cccc(OCC(=O)N2c3ccccc3CC2C)c1 (stereo not given)	u	x	x	x	x	9.3µM*
CN(CC(=O)O)S(=O)(=O)c1ccc2c(c1)NC(=O)CC(=O)N2	8%	14	0%	5	x	22%
O=C(Nc1cccnc1)C1=NN(C2CCS(=O)(=O)C2)C(=O)CC1 (stereo not given)	u	17	3%	-2	x	-7%
SMILES	Pf growth 96h	Shiga inhibitor	Giardia FBPA inh	CHX counter	NS1 function inh	Pf growth 48h
Cc1nc2c(N=Nc3ccccc3F)c(N)nn2c(N)c1C#N	42%	8	7%	16*	-4%	53%
COc1cccc(C(=O)NC(C)CCc2ccccc2)c1 (stereo not given)	u	10	10%	-2	-11%	-2%
Cc1ccn2cc(C(=O)Nc3nnc(C)s3)nc2c1	4.1µM*	35	18%	2	-4%	63%
CC(=O)OC1CC2C(C)(C)C(=O)C3OC3[C@]2(C)C2CC[C@@]3(C)C(c4ccoc4)OC(=O)C4OC43[C@]12C (stereo not given in full)	x	x	-1%	x	x	x
Cc1ccc(C)c(N(CC(=O)NC2CCCCC2)C(=O)CNC(=O)c2ccco2)c1	-1%	19	-5%	-4	1%	-6%
COc1cccc(NC(=O)c2cc([N+](=O)[O-])ccc2NC(=O)CNCC2CCCO2)c1 (stereo not given)	29%	-3	2%	-2	x	u
O=C1[C@H]2[C@H]3C=C[C@@H](C4[C@H]3[C@@H]3C(=O)N(CN5CCSCC5)C(=O)[C@H]43)[C@H]2C(=O)N1CN1CCSCC1 (stereo not given in full)	x	x	x	x	5%	x
CC(C)c1ccc2[nH]c3c(c2c1)CCC/C3=N\NC(=O)c1ccncc1	u	-8	-8%	-3	9%	u
COc1ccc(S(=O)(=O)N2CCC(NC(=O)c3cccnc3)CC2)cc1	20%	7	x	-3	1%	u
CCC(=O)Nc1nnc(-c2ccco2)o1	11%	-9	-12%	-5	0%	x
CCOC(=O)C1CCCN(C(=O)c2ccc3c(c2)OCCO3)C1 (stereo not given)	57%	x	x	x	x	18%
CC(C)CN1CCN(Cc2cnc(-c3ccc(Cl)cc3)nc2)CC1CCO (stereo not given)	u	111	1%	13*	-3%	19%
CCOC(=O)N1CCN(C(=O)COC(=O)CNC(=O)c2ccc(C)cc2)CC1	45%	x	x	x	x	9%
COc1cccc(Cn2c(=O)c(-c3cccs3)nc3cnc(OC)nc32)c1	x	x	-3%	x	x	x
O=C(O)C12CC3(C(=O)O)CC(C(=O)O)(CC(C(=O)O)(C1)C3=O)C2=O	x	x	x	x	0%	x
Cc1ccc(NC(=O)c2cc(-c3cc(Cl)ccc3O)n[nH]2)cc1C	1.7µM*	-6	15%	-5	4%	1.9µM*
O=S1(=O)NCC23CCC(CC21)O3 (stereo not given)	x	-15	7%	5	x	x
Nc1cc(C2CCCC2)nn1-c1ccccc1	138%	104*	-6%	46*	21%	125%
Cc1ccc(C(=O)O/N=C(\N)c2ccc(Br)cc2)cc1C	-18%	130*	1%	42*	-23%	x
Cc1cc(=O)[nH]c(SCC(=O)Nc2ccc(S(=O)(=O)N3CCCCC3)cc2)n1	x	1	-3%	6	-6%	x
O=C(N/N=C/C(Br)=C\c1ccccc1)c1ccc2nc[nH]c2c1	u	46	0%	19*	10%	23%
Cc1noc(C)c1C(=O)Nc1nc(C23CC4CC(CC(C4)C2)C3)cs1	1%	45	-7%	14	-18%	12µM*

Source: PubChem BioAssay
